Test results reported in article PMC5540273 (PLoS ONE, 2017).
Several values for one entry are separate records, joined by “and”; a condition that tells them apart may be missing. Equal entries are not always repeated. Where two headings read alike, the source gives them in different places.

How the values were obtained:
AXL = conditions: concentration: 1 μM, replicates: in singlicate, n = 1
BIKE = tested on: T1, BIKE; conditions: concentration: 1 μM, replicates: in singlicate, n = 1
T1 construct: gene BMP2K

BMPR1B = conditions: concentration: 1 μM, replicates: in singlicate, n = 1
BMPR2 = conditions: concentration: 1 μM, replicates: in singlicate, n = 1
BMX = conditions: concentration: 1 μM, replicates: in singlicate, n = 1
BRAF = conditions: concentration: 1 μM, replicates: in singlicate, n = 1
BRK = tested on: T2, BRK; conditions: concentration: 1 μM, replicates: in singlicate, n = 1
T2 construct: gene PTK6

AURKC = conditions: concentration: 1 μM, replicates: in singlicate; n = 1
BLK = conditions: concentration: 1 μM, replicates: in singlicate; n = 1
BMPR1A = conditions: concentration: 1 μM, replicates: in singlicate; n = 1
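Also: KINOMEscan kinase panel screen.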

Structure (SMILES)	%Inh (AXL; 1 µM)	%Inh (BIKE; 1 µM)	%Inh (BMPR1B; 1 µM)	%Inh (BMPR2; 1 µM)	%Inh (BMX; 1 µM)	%Inh (BRAF; 1 µM)	%Inh (BRK; 1 µM)	%Inh (AURKC)	%Inh (AXL)	%Inh (BIKE)	%Inh (BLK)	%Inh (BMPR1A)	%Inh (BMPR1B)	%Inh (BMPR2)	%Inh (BMX)	%Inh (BRAF)	%Inh (BRK)
COc1ccc(-c2nc3n(c2-c2ccncc2)CCC3)cc1 [SKF-104493]	14% and 0%	10% and 0%	0% and 1%	39% and 2%	0% and 11%	23% and 0%	2% and 0%										
O=C(Nc1ccccc1F)NC1CCN(c2ccnc(Nc3ccc(F)cc3)n2)C1 (stereo not shown) [GSK1379722]								30%	0%	8%	16%	0%	0%	13%	7%	7%	5%
Nc1n[nH]c2nnc(-c3ccccc3)cc12 [SB-517389]								0%	0%	0%	0%	4%	0%	0%	0%	0%	20%
CC(C)(C)OC(=O)NC1CCCN(c2cc(-c3ccc4c(N)n[nH]c4c3)nc(N)n2)C1 (stereo not shown) [GSK2286096]								53%	5%	10%	0%	0%	0%	0%	8%	16%	13%
Fc1cccc(COc2ccc(Nc3ncnc4cc[nH]c34)cc2Cl)c1								8%	16%	9%	1%	21%	16%	15%	6%	0%	11%
CC(C)(C)c1ccc(-n2cnc3c(N)ncnc32)cc1 [SKF-97263]								16%	15%	19%	6%	0%	5%	6%	16%	0%	6%
Clc1cccc(-c2nc(Nc3ccncc3)c3ccccc3n2)c1 [GW873004]								10%	0%	10%	19%	21%	4%	10%	43%	0%	24%
CS(=O)(=O)CCNCc1nc(-c2ccc3ncnc(Nc4ccc(OCc5cccc(F)c5)c(Cl)c4)c3c2)cs1.Cl [GW583340]								0%	0%	0%	25%	0%	0%	0%	0%	0%	0%
FC(F)(F)c1ccc(-c2nn3ncccc3c2-c2ccnc(Nc3cccc(C(F)(F)F)c3)n2)cc1 [GW828205]								12%	0%	1%	1%	0%	0%	0%	0%	0%	0%
COc1ccc(Nc2nccc(N3CCC(NC(=O)Nc4ccc5c(c4)OCO5)C3)n2)cc1 (stereo not shown) [GSK1379745]								43%	22%	33%	25%	13%	0%	23%	13%	2%	10%
CCc1nc(-c2cccc(N(C)S(=O)(=O)c3ccccc3)c2)c(-c2ccnc(Nc3ccc(N4CCN(C(C)=O)CC4)nc3)n2)s1 [GSK1645895]								0%	0%	0%	64%	0%	0%	0%	15%	60%	31%
Cl.O=S(=O)(c1cccc(F)c1)c1ccc(Nc2ncnc3cc(Br)sc23)cc1Cl [GSK306886]								0%	0%	0%	10%	0%	0%	0%	15%	0%	0%
Cl.Fc1ccccc1COc1ccc(Nc2ncnc3ccc(-c4nnc(C(F)(F)F)o4)cc23)cc1Cl [GW424170]								0%	0%	9%	21%	0%	0%	5%	1%	0%	6%
Fc1cccc(COc2ccc(Nc3ncnc4nn5ccccc5c34)cc2Cl)c1 [GW689066]								6%	0%	15%	57%	0%	0%	4%	5%	0%	0%
CC(C)N1CCC(n2cnc(-c3ccc(F)cc3)c2-c2ccnc(N)n2)CC1 [SB-223132]								51%	5%	32%	2%	10%	0%	0%	9%	0%	5%
CN1c2ccc(-c3ccc(C(=O)NCCO)cc3)cc2-c2[nH]ncc2S1(=O)=O								9%	17%	10%	26%	19%	16%	0%	13%	19%	0%
Nc1nc(-c2cccnc2)c(-c2ccnc3ccccc23)s1 [GW684083]								10%	7%	34%	58%	0%	55%	28%	34%	0%	9%
NC(=O)c1sc(-n2cnc3ccccc32)cc1OCc1ccccc1F [GSK1024306]								38%	0%	60%	0%	0%	0%	27%	6%	0%	14%
Nc1nc(-c2ccc3c(N)n[nH]c3c2)cc(N2CCCCC2)n1 [GSK2228768]								23%	0%	56%	4%	0%	0%	0%	0%	0%	0%

Structure (SMILES)	%Inh (AXL; 1 µM)	%Inh (BIKE; 1 µM)	%Inh (BMPR1B; 1 µM)	%Inh (BMPR2; 1 µM)	%Inh (BMX; 1 µM)	%Inh (BRAF; 1 µM)	%Inh (BRK; 1 µM)	%Inh (AURKC)	%Inh (AXL)	%Inh (BIKE)	%Inh (BLK)	%Inh (BMPR1A)	%Inh (BMPR1B)	%Inh (BMPR2)	%Inh (BMX)	%Inh (BRAF)	%Inh (BRK)
O=C(c1ccc(-c2cc(-c3c[nH]nc3-c3ccccn3)ccn2)cc1)N1CCCC1 [GW792479]								0%	0%	18%	9%	0%	9%	0%	12%	0%	0%
Cn1ccc2ncnc(Nc3ccc(Oc4cccc(Cl)c4)c(Cl)c3)c21								0%	0%	0%	14%	22%	0%	29%	13%	0%	17%
Oc1ccc2ncnc(Nc3ccc(OCc4ccccc4)cc3)c2c1 [GI262866]								34%	5%	20%	31%	0%	0%	0%	0%	0%	4%
CNc1nccc(-c2c(-c3ccc(F)cc3)ncn2C2CCN(C)CC2)n1 [SB-222903]								0%	0%	0%	36%	0%	0%	11%	0%	0%	0%
Cn1ccc2ncnc(Oc3ccc(NC(=O)Nc4cccnc4)c(Cl)c3)c21								0%	7%	0%	8%	0%	0%	7%	0%	0%	0%
N#Cc1ccc(Oc2ccc(Nc3ncnc4cc[nH]c34)cc2Cl)cc1								11%	22%	1%	28%	18%	8%	25%	13%	0%	11%
CSc1nn2c(=O)cc(N3CCOCC3)nc2n1Cc1cccc(Cl)c1Cl [GSK2347225]								11%	45%	29%	52%	19%	1%	0%	6%	0%	17%
Cl.Cn1ccc(-c2cccc(Nc3ccnc4cc(-c5nccs5)ccc34)c2)n1 [GW525701]								0%	0%	0%	15%	0%	0%	16%	0%	0%	5%
Nc1nc(-c2ccccn2)c(-c2ccnc3ccccc23)s1 [GW548057]								25%	8%	33%	9%	0%	35%	32%	9%	0%	1%
COc1ccc(-c2oc3ncnc(N)c3c2-c2ccc(OC)cc2)cc1 [SB-589132]								0%	13%	0%	66%	0%	0%	30%	0%	38%	15%
Cc1ccc(C)c(NC(=O)NCCNc2ccnc(Nc3ccc(F)cc3)n2)c1 [GSK1379878]								15%	0%	20%	33%	0%	0%	0%	0%	0%	1%
OCCOCCn1ccc2ncnc(Nc3ccc(Oc4cccc(Cl)c4)c(Cl)c3)c21								0%	0%	0%	3%	1%	0%	0%	13%	0%	0%
Fc1cccc(COc2ccc(Nc3ncnc4sc(-c5ccc[nH]5)cc34)cc2Cl)c1 [GW707818]								9%	0%	24%	0%	25%	0%	1%	6%	0%	0%
C[C@H]1CC[C@@H](C(=O)Nc2ccccc2)CN1c1cc(-c2ccc3c(N)n[nH]c3c2)nc(N)n1 [GSK2283293]								25%	0%	23%	50%	0%	0%	0%	7%	0%	19%
Cc1cc(N2CCC(NS(=O)(=O)c3ccc(F)cc3)CC2)nc(Nc2cccc(C#N)c2)n1.O=C(O)C(F)(F)F [GSK1653537]								18%	7%	21%	25%	0%	0%	0%	14%	0%	21%
Nc1nc(-c2ccc3c(N)n[nH]c3c2)cc(N2CCC[C@@H](C(=O)Nc3ccccc3)C2)n1.O=C(O)C(F)(F)F.O=C(O)C(F)(F)F [GSK2288359]								34%	0%	29%	0%	0%	0%	10%	0%	5%	5%
COc1cc2c(Nc3cccc(NC(=O)c4ccccc4)c3)ncnc2cc1OCCCN1CCOCC1 [GSK223810]								51%	42%	42%	58%	9%	0%	0%	33%	34%	18%
Cl.c1ccc(Cn2ncc3cc(Nc4ncnc5ccccc45)ccc32)cc1 [GW273749]								0%	0%	0%	17%	0%	0%	0%	0%	0%	0%
